# LDHA inh – qHTS assay for inhibitors of human lactate dehydrogenase; L-lactate dehydrogenase A chain (Homo sapiens), P00338; AID 1347041, 2019; actives 0.15% (n = 480,000); purified LDHA, NADH/diaphorase-resazurin fluorescence; active compounds read low; activity change, % (values are at about 110 or 230 µM); in the data active means activity change below about -30%; inconclusive means mostly about -25% to -30%;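 further: plate controls were DMSO wells for no effect and wells without enzyme for full effect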
#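 Remaining NADH was detected by diaphorase (0.133 mg/mL) converting 37 µM resazurin to fluorescent resorufin, read at 0 and 20 minutes. The preceding 5-minute room-temperature reaction used 2 nM LDHA, 0.2 mM sodium pyruvate and 0.06 mM NADH at pH 7.4.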
# A549 viability – Nrf2 qHTS screen for inhibitors: counterscreen for cytotoxicity. A549 ARE-Fluc cells, CellTiter-Fluor viability, 18-24 h. Potency, µM (doses to about 46 µM), without a hit: at the top dose activity change, negative = cytotoxicity, actives largely listed as inhibitors. actives 0.16% (n = 390,000). AID 504648, 2011; further: potency means the concentration at half of the fitted maximal effect; on the % scale 0 is the no-effect control and ±100 the full control effect
#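 A549 ARE_Fluc cells in 5% FBS OPTI-MEM were exposed to compounds in concentration-response for 18-24 h at 37 deg C. Viability was read by CellTiter-Fluor fluorescence (Ex 405/Em 525) after 30 min, before the luciferase read.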
# Nrf2 ARE act – qHTS of Nrf2 Activators; AREc32 ARE-luciferase reporter (MCF7-derived line), luminescence, 24 h; Potency, µM (series often up to 46.1 µM), for the others: at the top dose activation, actives largely listed as activators; actives 0.31% (n = 410,000); further: potency means the concentration at half of the fitted maximal effect; % of control where 0% means no effect; nearly all actives have a fitted effect of over 65% in size
#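 ARE activation measured as luciferase luminescence (Steady-Glo, 30 min RT) in AREc32_Fluc cells after 24 hr compound exposure at 37 deg C, 5% CO2; cells seeded overnight at 1000/well in OPTI-MEM, 5% FBS.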
# ERG-DNA inh – qHTS for Small Molecule Inhibitors of the ERG Ets/DNA interaction; Transcriptional regulator ERG (Homo sapiens), P11308; fluorescence polarization, His-ERG Ets domain / labelled DNA; Potency, µM (doses to about 76.9 µM), for the others: at the highest dose FP activity, negative = inhibition, actives largely listed as inhibitors; actives 0.028% (n = 370,000); AID 624246, 2012; active means well fitted inhibition curve with a large enough effect in the polarisation, with a control signal flat; inconclusive means small, poorly fitted or top-dose-only effect, or effect the other way, or a change in a side signal; inactive means no such curve, though single readings can be large or run the other way; the % refers to the polarisation;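 further: polarization taken with two DNA probes labelled with fluorescein and Texas red; potency means the concentration at half of the fitted maximal effect; % of control where 0% means no effect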
# Target sequence (P11308 whole entry, looked up, the tested form may be a part): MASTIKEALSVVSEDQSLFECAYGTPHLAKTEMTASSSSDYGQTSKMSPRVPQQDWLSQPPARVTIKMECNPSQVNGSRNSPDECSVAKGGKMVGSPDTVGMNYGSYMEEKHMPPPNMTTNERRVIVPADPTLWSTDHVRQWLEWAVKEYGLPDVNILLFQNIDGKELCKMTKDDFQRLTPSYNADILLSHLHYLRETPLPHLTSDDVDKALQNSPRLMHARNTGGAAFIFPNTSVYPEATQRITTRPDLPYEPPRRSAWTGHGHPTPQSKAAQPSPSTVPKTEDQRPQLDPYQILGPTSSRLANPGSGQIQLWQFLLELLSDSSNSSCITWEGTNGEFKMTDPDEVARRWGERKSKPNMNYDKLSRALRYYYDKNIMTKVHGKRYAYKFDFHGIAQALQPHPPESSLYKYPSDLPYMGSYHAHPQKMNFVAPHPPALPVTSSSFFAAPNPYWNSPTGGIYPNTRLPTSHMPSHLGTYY
#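 His-tagged ERG Ets domain (1 uM in the protein solution; 300mM KCl, 50mM Tris-HCl, 1mM EDTA, 1mM DTT, pH 7.5) received compound, then a probe mix of 5 nM fluorescein-DNA and 100nM Texas-615-DNA. Fluorescence polarization was read for both dyes.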
# Nrf2 block – Nrf2 qHTS screen for inhibitors | A549 ARE-Fluc reporter, luciferase luminescence, 18-24 h | actives 2.1% (n = 360,000) | Potency, µM (titrated, usually from 46 µM), for the others: at the top dose activity change, negative = inhibition, hits mostly inhibitors; further: potency means the concentration at half of the fitted maximal effect; on the % scale 0 is the no-effect control and ±100 the full control effect; nearly all actives have a fitted effect of over 60% in size
#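 Nrf2 activity is the BugLite luminescence, read 15 min after reagent at room temperature, following CellTiter-Fluor cytotoxicity readout (30 min, 37C). Compound titrations were applied for 18-24 h to 5000 A549 ARE_Fluc cells/well in 5% FBS OPTI-MEM.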
# 12-LOX inh – Primary qHTS assay for inhibitors of human arachidonate 12S-lipoxygenase (ALOX12): Round 2. actives 1.1% (n = 580,000). purified 12hLO, xylenol orange hydroperoxide absorbance. AID 1671190, 2021. Potency, µM (titrated, usually from 108 µM), without a hit: top-dose activity change, negative = inhibition, actives largely listed as inhibitors. Polyunsaturated fatty acid lipoxygenase ALOX12 (Homo sapiens), P18054; further: potency means the concentration at half of the fitted maximal effect; on the % scale 0 is the no-effect control and ±100 the full control effect
#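 Purified human 12hLO (150 nM final) in 25 mM Hepes, 0.01% Triton X-100, pH 7.0 was preincubated 15 min at room temperature with compound. Then 40 uM arachidonic acid was added, 30 min. Hydroperoxide was read by Fe-XO absorbance ratio 573/405 nm.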
# Starred values were filed as active, the others as inactive; ? = inconclusive; . = no result given; ! = not confirmed by another sample; [ ] = dose if it differs, or a comment. Most compounds without a hit are left out; they make up all but 2.7% or so of the library. Unless noted, the call rests on the fitted dose curve; in most records, active means well fitted curve in the direction sought with a large enough effect; inconclusive means small, poorly fitted or top-dose-only effect, or another doubt; inactive means no such curve, though single readings can be large; an effect the other way counts as inactive or inconclusive.
SMILES,LDHA inh,A549 viability,Nrf2 ARE act,ERG-DNA inh,Nrf2 block,12-LOX inh
CC(Nc1ccc(F)cc1)c1nc(-c2ccco2)no1 (stereo not drawn),7,.,.,.,.,-22%
O=C(COc1c(I)cc(Cl)c2cccnc12)NC12CC3CC(CC(C3)C1)C2,4,.,.,.,.,?
Cc1nn(C)c(Sc2ccccc2N)c1[N+](=O)[O-],-2,-1%,14µM*,7%,8%,?
O=C(N/N=C/c1ccc(-c2ccc(S(=O)(=O)Nc3ncccn3)cc2)o1)c1cc2ccccc2cc1O,-46*,-16%,2%,13%,-5%,13µM*
S=C(NCc1ccccc1)NC1CCCCC1,1,17%,0%,-5%,3%,-29%
Cc1ccc(/C(O)=C2\C(=O)C(=O)N(CC(C)O)C2c2cccc(F)c2)cc1 (stereo not drawn),-6,-9%,-1%,-10%,1%,18µM*
CCc1ccc(OC(=O)c2ccccc2Br)cc1,-1,.,.,.,.,-23%
CCN(CC)S(=O)(=O)c1cccc(C(=O)Nc2nc3cc4c(cc3s2)OCCO4)c1,-5,?,0%,7%,15µM*,-7%
COC(=O)c1ccc2nc(-c3ccco3)c(Cc3ccc(OC)cc3C)n2c1,0,.,11µM*,.,.,?
O=c1c2ccccc2nc(SCc2nc3ccccc3o2)n1C1CC1,0,.,.,.,.,12%
COC(=O)c1ccccc1NC(=O)NC(=O)C(F)(F)F,1,.,.,.,.,?
O=C(Cc1ccc(Cl)cc1)N1CCC2(CC1)NC(=O)N(c1cccc(F)c1)N2,.,.,.,.,.,3.2µM*
Fc1c(F)c(F)c(N=Cc2ccsc2)c(F)c1F,12,.,.,.,.,2%
COc1ccccc1CNC[C@@H]1C=C(C)[C@H](Cc2nc3c(C)cccc3[nH]2)C[C@H]1C(C)C,.,.,.,.,.,56µM*
COc1ccc(-c2nc3ccccc3c(=O)n2NC(=S)N(C)C)cc1,-3,-10%,0%,1%,-13%,35µM*
CCNC(=O)NC(=O)CNc1ccccc1N(C)Cc1ccccc1,4,.,.,.,.,7.1µM*
COc1ccc(NC2CC(=O)N(c3ccccc3)C2=O)cc1 (stereo not drawn),6,-5%,5%,-6%,.,22%
CC1(C)CC2(CC(c3ccccc3F)c3cc(Cl)c(O)cc3O2)NC(=S)N1 (stereo not drawn),6,10%,4%,15%,3%,32µM*
CCOc1ccc(C(C#N)N2CCOCC2)cc1OC (stereo not drawn),0,0%,-1%,0%,13%,0%
O=C(O)Cn1cc(C(C(=O)O)N2CCN(CC(=O)N3CCCC3)CC2)c2ccc(F)cc21 (stereo not drawn),13,.,.,.,.,?
O=[N+]([O-])c1ccc(N2CCN(C(=S)Nc3cccc(F)c3)CC2)cc1,-5,-18%,4%,11%,16µM*,-20%
O=C(CCNc1cccc(Br)c1)c1cc2ccccc2o1,-23,.,.,.,.,?
O=C(Cc1ccc(Cl)cc1)N/N=C/c1ccc(O)c(O)c1,9,.,17%,.,.,14µM*
C=CC[n+]1c(-c2ccc(OC)c(OC)c2)csc1NNC(=O)Nc1ccccc1,-3,?,17%,.,13µM*,-10%
O=C(Nc1nc2ccc(Br)cc2s1)c1ccco1,-7,-6%,7.9µM*,-4%,?,-9%
CC(C)c1cccc(C(C)C)c1NC(=O)COC(=O)Cc1n[nH]c(=O)c2ccccc12,2,.,.,.,.,?
Cc1cc(OC(=O)c2cc(Br)ccc2Cl)c([N+](=O)[O-])c(=O)[nH]1,-1,-3%,-1%,6%,4%,35µM*

# Screening results from PubChem BioAssay.
